Structures are written as SMILES. Inconclusive results are not listed. Where a call stands in place of a potency, no number is given. The source made the active and inactive calls. Calls come from the whole dose curve; as a rule, active = well fitted curve in the direction sought with a large enough effect in the repeat runs; inconclusive = weak or mixed curves; inactive = no such curve, though single readings can be large; an effect the other way counts as inactive or inconclusive.

The values below come from PubChem BioAssay (Tox21).

A short description of the first assay: Caspase-3/7 induction in CHO-K1 cells by small molecules, qHTS cell viability counter screen (AID 1346979). Note: nearly all actives have a fitted effect of over 35% in size. The settings on record: CellTiter-Fluor fluorescence, 17 h; series mostly up to 42.5 µM. The essentials:
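Following a 5hr settling period, CHO-K1 cells at 1,500 per well received DMSO-dissolved compounds. Cell viability was quantified 16hr later by CellTiter-Fluor fluorescence, measured after 1hr with reagent at 37C.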
On the technique in general: In qHTS, concentration-response curves come from the screen itself.
Turning to `O=c1n(CCO)c(=O)n(CCO)c(=O)n1CCO`, the Potency result is “inactive”.

As for `CCCCOCCOCCOCCCC`, the Potency result is “inactive”.

`CO[C@]12C[C@@H](COC(=O)c3cncc(Br)c3)CN(C)[C@@H]1Cc1cn(C)c3cccc2c13`: the Potency entry is “inactive”.

On to `CCc1ccc(O)c(OC)c1`, for which the Potency result is “inactive”.

`CCCCCCCCS(=O)(=O)Cl`: the Potency entry is “inactive”.

Turning to `CCO[Si](CCC1CCC2OC2C1)(OCC)OCC` (stereo unspecified), the Potency entry was “inactive”.

On to `NC(=O)c1ccc([N+](=O)[O-])cc1`, for which the Potency result is “inactive”.

Regarding `CS(=O)(=O)O`, the Potency entry is “inactive”.

Take `O=C(O)CCCc1ccccc1`: the Potency entry is “inactive”.

On to `O=Cc1cccc([N+](=O)[O-])c1`, for which the Potency result was “inactive”.

`N=c1nc(N2CCCCC2)cc(N)n1O`: the Potency result is “inactive”.

A further assay can be described thus: Caspase-3/7 induction in CHO-K1 cells by small molecules, qHTS assay (AID 1346980). Note: nearly all actives have a fitted effect of over 15% in size. As to conditions: CHO-K1 caspase-3/7 induction, Caspase-Glo luminescence, 17 h; series mostly up to 92.4 µM. The essentials:
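Luminescent Caspase-Glo 3/7 read (30min, room temperature) quantified apoptosis induction. Cells were wild-type CHO-K1, treated with compound for 17hr at 37 C and 5% CO2.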
As to `CN1CCC(=C2c3ccccc3CC(=O)c3sccc32)CC1`, the outcome was inactive.

Take `OC[C@]1(O)OC[C@@H](O)[C@H](O)[C@@H]1O`: the compound was classed as inactive.

Consider `CCCCC/C=C\CCC=O`, for which the outcome was inactive.

Regarding `CCCC(=O)O[C@]1(C(=O)CO)CC[C@H]2[C@@H]3CCC4=CC(=O)CC[C@]4(C)[C@H]3[C@@H](O)C[C@@]21C`, the compound was called inactive.

As for `COC(=O)CCSCCC(=O)OC`, the call was inactive.

As to `CC(=O)c1ccccc1O`, the compound was classed as inactive.

On to `CC(NC(CCc1ccccc1)C(=O)O)C(=O)N1C(=O)N(C)CC1C(=O)O` (stereo unspecified), for which the compound was classed as inactive.

Consider `NC(=O)c1ccc(N)cc1`, for which the compound was classed as inactive.

Consider `CC(C)OC(=O)c1ccccc1`, for which the compound was classed as inactive.

Take `Nc1c2c(nc3ccccc13)CCCC2O` (stereo unspecified): the outcome was inactive.

As to `CCCCCCCCCCCCCCCCC`, the outcome was inactive.

As to `COC(=O)CC(C)=O`, the compound was called inactive.

For `COc1ccc2c(c1)c(CC(=O)OCC(=O)O)c(C)n2C(=O)c1ccc(Cl)cc1`, the call was inactive.

As to `CCN1CCC[C@H]1CNC(=O)c1c(O)c(Cl)cc(Cl)c1OC`, the compound was called inactive.

With `O=C(O)c1ccccc1OP(=O)(O)O`, the compound was called inactive.

As for `CCOC(C)(C)C`, the outcome was inactive.

For the compound `Nc1nc2c(ncn2COC(CO)CO)c(=O)[nH]1`, the outcome was inactive.

In the case of `CCCCCCCCCCCCCC=O`, the caspase-3/7 activation is 1.18% [at 8.39 µM] (inactive).

As for `c1cnc(N2CCN(Cc3ccc4c(c3)OCO4)CC2)nc1`, the compound was called inactive.

Regarding `CC/C=C\CC/C=C/C(OCC)OCC`, the compound was classed as inactive.

`NCCc1cnc[nH]1`: the outcome was inactive.

With `CCC(=O)OC(C)c1ccccc1` (stereo unspecified), the call was inactive.

On to `COc1c(N2C[C@@H]3CCCN[C@@H]3C2)c(F)cc2c(=O)c(C(=O)O)cn(C3CC3)c12`, for which the compound was classed as inactive.

Regarding `O=S(O)CO`, the compound was classed as inactive.

For the compound `O=c1n(CCO)c(=O)n(CCO)c(=O)n1CCO`, the call was inactive.

For the compound `CCCCOCCOCCOCCCC`, the compound was called inactive.

With `CO[C@]12C[C@@H](COC(=O)c3cncc(Br)c3)CN(C)[C@@H]1Cc1cn(C)c3cccc2c13`, the call was inactive.

In the case of `CCc1ccc(O)c(OC)c1`, the compound was called inactive.

With `CCCCCCCCS(=O)(=O)Cl`, the compound was called inactive.

On to `CCO[Si](CCC1CCC2OC2C1)(OCC)OCC` (stereo unspecified), for which the result was inactive.

Consider `NC(=O)c1ccc([N+](=O)[O-])cc1`, for which the result was inactive.

On to `CS(=O)(=O)O`, for which the compound was called inactive.

As to `O=C(O)CCCc1ccccc1`, the compound was classed as inactive.

Regarding `O=Cc1cccc([N+](=O)[O-])c1`, the compound was called inactive.

With `N=c1nc(N2CCCCC2)cc(N)n1O`, the result was inactive.

The next assay is described as follows: Caspase-3/7 induction in HepG2 cells by small molecules, qHTS cell viability counter screen (AID 1346981). Note: nearly all actives have a fitted effect of over 30% in size. As to conditions: CellTiter-Fluor fluorescence, 17 h; series mostly up to 92.4 µM. The essentials:
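Wild-type HepG2 cells, 2,000/well, settled 5 hr at 37 C, 5% CO2 before compound addition. Viability read by CellTiter-Fluor fluorescence, reagent added after 16 hr compound exposure, then 1 hr at 37C, in the same wells as the caspase read.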
Turning to `CN1CCC(=C2c3ccccc3CC(=O)c3sccc32)CC1`, the Potency result is “inactive”.

In the case of `OC[C@]1(O)OC[C@@H](O)[C@H](O)[C@@H]1O`, the Potency entry is “inactive”.

In the case of `CCCCC/C=C\CCC=O`, the Potency entry is “inactive”.

For `CCCC(=O)O[C@]1(C(=O)CO)CC[C@H]2[C@@H]3CCC4=CC(=O)CC[C@]4(C)[C@H]3[C@@H](O)C[C@@]21C`, the Potency result is “inactive”.

For `COC(=O)CCSCCC(=O)OC`, the Potency result is “inactive”.

Take `CC(=O)c1ccccc1O`: the Potency entry is “inactive”.

As for `CC(NC(CCc1ccccc1)C(=O)O)C(=O)N1C(=O)N(C)CC1C(=O)O` (stereo unspecified), the Potency result was “inactive”.

`NC(=O)c1ccc(N)cc1`: the Potency result was “inactive”.

Consider `CC(C)OC(=O)c1ccccc1`, for which the Potency result was “inactive”.

Consider `Nc1c2c(nc3ccccc13)CCCC2O` (stereo unspecified), for which the Potency result is “inactive”.

With `CCCCCCCCCCCCCCCCC`, the Potency result is “inactive”.

Take `COC(=O)CC(C)=O`: the Potency result is “inactive”.

On to `COc1ccc2c(c1)c(CC(=O)OCC(=O)O)c(C)n2C(=O)c1ccc(Cl)cc1`, for which the Potency entry is “inactive”.

For `CCN1CCC[C@H]1CNC(=O)c1c(O)c(Cl)cc(Cl)c1OC`, the Potency result is “inactive”.

With `O=C(O)c1ccccc1OP(=O)(O)O`, the Potency entry is “inactive”.

Turning to `CCOC(C)(C)C`, the Potency entry is “inactive”.

Consider `Nc1nc2c(ncn2COC(CO)CO)c(=O)[nH]1`, for which the Potency result was “inactive”.

Turning to `CCCCCCCCCCCCCC=O`, the activity change, negative = cytotoxicity was -0.047% [at 8.39 µM] (inactive).

On to `c1cnc(N2CCN(Cc3ccc4c(c3)OCO4)CC2)nc1`, for which the Potency entry is “inactive”.

In the case of `CC/C=C\CC/C=C/C(OCC)OCC`, the Potency result was “inactive”.

For the compound `NCCc1cnc[nH]1`, the Potency entry was “inactive”.

With `CCC(=O)OC(C)c1ccccc1` (stereo unspecified), the Potency result was “inactive”.

For `COc1c(N2C[C@@H]3CCCN[C@@H]3C2)c(F)cc2c(=O)c(C(=O)O)cn(C3CC3)c12`, the Potency entry was “inactive”.

For the compound `O=S(O)CO`, the Potency result is “inactive”.

For `O=c1n(CCO)c(=O)n(CCO)c(=O)n1CCO`, the Potency entry is “inactive”.

Turning to `CCCCOCCOCCOCCCC`, the Potency result is “inactive”.

As to `CO[C@]12C[C@@H](COC(=O)c3cncc(Br)c3)CN(C)[C@@H]1Cc1cn(C)c3cccc2c13`, the Potency entry is “inactive”.

`CCc1ccc(O)c(OC)c1`: the Potency result is “inactive”.

As for `CCCCCCCCS(=O)(=O)Cl`, the Potency result was “inactive”.

With `CCO[Si](CCC1CCC2OC2C1)(OCC)OCC` (stereo unspecified), the Potency result was “inactive”.

For the compound `NC(=O)c1ccc([N+](=O)[O-])cc1`, the Potency entry was “inactive”.

With `CS(=O)(=O)O`, the Potency entry is “inactive”.

With `O=C(O)CCCc1ccccc1`, the Potency entry was “inactive”.

For the compound `O=Cc1cccc([N+](=O)[O-])c1`, the Potency result is “inactive”.

With `N=c1nc(N2CCCCC2)cc(N)n1O`, the Potency result is “inactive”.
